# Source: PubChem BioAssay (National Center for Advancing Translational Sciences (NCATS))
# ClpP mod: qHTS Assay for Activators of ClpP | hit rate 1.9% among 340,000 | purified B. subtilis ClpP, FRET peptide cleavage, 20 min | AID 651965, 2013 | Potency, µM (titrated, usually from 57.5 µM), without a hit: top-dose activity change, negative = active | ATP-dependent Clp protease proteolytic subunit (Bacillus subtilis (strain 168)), P80244; active = well fitted falling curve with a large enough effect; inconclusive = small, poorly fitted or top-dose-only effect; inactive = no such curve, though single readings can be large or run the other way; also: potency is read from the fitted curve at half-maximal effect; the source files actives as falling curves though it sought activators and does not explain the sign; nearly all actives have a fitted effect of over 65% in size
# Target sequence (P80244 whole entry, looked up): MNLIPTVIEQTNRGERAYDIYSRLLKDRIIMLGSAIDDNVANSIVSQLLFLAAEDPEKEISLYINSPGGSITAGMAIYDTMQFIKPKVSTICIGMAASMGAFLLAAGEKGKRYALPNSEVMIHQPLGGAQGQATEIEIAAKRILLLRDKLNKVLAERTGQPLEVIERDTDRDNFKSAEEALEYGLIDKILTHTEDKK
#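 ClpP 10 microg/mL final, pH 8 Tris/KCl buffer with BSA, glycerol, Tween-20; compound pinned in; FRET-FV substrate; RT 20 min; Ex320/Em430; ΔFRET vs ADEP 5.8 microM, DMSO, no enzyme.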
# IL1B secr inh: qHTS for Inhibitors of Inflammasome Signaling: IL-1-beta AlphaLISA Primary Screen. THP-1 LPS/ATP IL-1B secretion, AlphaLISA, 16 h; hits give low values. activity change, % at 57.5 µM. hit rate 4.7% among 360,000; in the data active = activity change below about -50%; inconclusive = mostly about -30% to -49%; also: % is scaled to controls: 0 for no effect and ±100 for the full control effect
#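 Secreted IL-1B measured by AlphaLISA bead assay after 16 h compound exposure of THP-1 cells; compounds (final up to 57.5 uM) added 1 h before LPS (250 ng/mL) and ATP (1.25 mM) stimulation; lower signal means less secretion.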
# DRD3 agonist: qHTS of D3 Dopamine Receptor Agonist: qHTS; D3R DiscoveRx beta-arrestin cells, luminescence, 90 min; max activation, %; hit rate 0.58% among 410,000; AID 652048, 2013; in the data active = max activation above about 30%; also: 0% is about no effect
# Target sequence (P35462 whole entry, looked up): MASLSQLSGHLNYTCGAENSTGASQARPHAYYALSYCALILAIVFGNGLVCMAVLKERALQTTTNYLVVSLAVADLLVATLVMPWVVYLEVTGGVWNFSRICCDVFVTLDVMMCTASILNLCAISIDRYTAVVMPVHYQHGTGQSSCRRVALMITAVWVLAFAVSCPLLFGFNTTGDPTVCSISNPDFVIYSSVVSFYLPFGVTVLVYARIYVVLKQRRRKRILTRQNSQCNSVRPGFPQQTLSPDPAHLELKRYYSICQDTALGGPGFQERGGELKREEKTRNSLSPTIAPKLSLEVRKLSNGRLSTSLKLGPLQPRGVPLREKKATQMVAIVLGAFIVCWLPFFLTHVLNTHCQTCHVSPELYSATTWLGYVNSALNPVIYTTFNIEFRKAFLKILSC
#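 Agonist-mode cell screen: cells plated at 1500/well and incubated overnight at 37 °C, then exposed to library compounds for 90 min at 37 °C. Detection reagent was added for 30–60 min at room temperature, and luminescence was read.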
# DRD3 antagonist: qHTS of D3 Dopamine Receptor Antagonist: qHTS. D3R cells, DiscoveRx beta-arrestin luminescence, antagonist mode; hits give low values. max response, negative = inhibition, %. hit rate 2.5% among 360,000. AID 652054, 2013; in the data active = max response below about -50%; inconclusive = no clear call, values can overlap the other calls; also: % is scaled to controls: 0 for no effect and ±100 for the full control effect
#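 Cells expressing the human receptor were seeded at 1500 cells/well, incubated overnight at 37 degrees C in 5% CO2, then exposed to library compounds with dopamine controls for 90 minutes at 37 degrees C before luminescent detection.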
# DT40 TDP1 no CPT: qHTS for Inhibitors of human tyrosyl-DNA phosphodiesterase 1 (TDP1): qHTS in cells in absence of CPT. DT40 Tdp1-/- hTDP1 cells, no CPT, ATP luminescence, 48 h. Potency, µM (series often up to 46.2 µM), without a hit: at the highest dose activity change, negative = growth inhibition, actives largely listed as inhibitors. hit rate 15% among 420,000. AID 686978, 2013; also: potency is read from the fitted curve at half-maximal effect; % is scaled to controls: 0 for no effect and ±100 for the full control effect; nearly all actives have a fitted effect of over 55% in size
#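 Stably hTDP1-transfected Tdp1-null chicken DT40 cells were treated with library compounds minus camptothecin and grown for at least 48 hr at 37 °C, after which cellular ATP was quantified by luminescence.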
# DT40 TDP1 CPT: qHTS for Inhibitors of human tyrosyl-DNA phosphodiesterase 1 (TDP1): qHTS in cells in presence of CPT | AID 686979, 2013 | chicken DT40 Tdp1-/-;hTDP1 cells + 20 nM CPT, ATP luminescence, 48 h | Potency, µM (top dose mostly 46.2 µM), inactives show top-dose activity change, negative = growth inhibition, actives largely listed as inhibitors | hit rate 12% among 420,000; also: potency is read from the fitted curve at half-maximal effect; % is scaled to controls: 0 for no effect and ±100 for the full control effect; nearly all actives have a fitted effect of over 55% in size
#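 Chicken DT40 Tdp1-/- cells complemented with human TDP1, 400 cells/well, exposed to compounds plus 20 nM camptothecin for at least 48 h at 37 C; viability read as ATP content by CellTiter-Glo luminescence.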
# * marks the source's active call; other numbers are inactive results; ? = inconclusive; nt = not tested or not shown; ! = not confirmed by another sample; [ ] = remark or other dose. A selection: hits, their analogues and other compounds. The true share with any hit is near 21%. Unless noted, calls follow the shape of the dose curve; as a rule, active = well fitted inhibition curve with a large enough effect; inconclusive = small, poorly fitted or top-dose-only effect; inactive = flat fitted curve, though single readings scatter.
SMILES,ClpP mod,IL1B secr inh,DRD3 agonist,DRD3 antagonist,DT40 TDP1 no CPT,DT40 TDP1 CPT
CCOc1ccccc1N(CC(=O)NCCSc1ccccn1)S(=O)(=O)c1ccccc1,nt,8.3,0.6,5.5,?,?
FC(F)(F)c1cc(-c2ccco2)nc(N2CCN(c3ccccc3)CC2)n1,-0.3%,31.6,15.2,12.4,-13.3%,-21.8%
COC1CCCN(C(=O)c2ccc(OC3CCN(CCc4ccccc4)CC3)cc2)C1 (stereo unspecified),-2.9%,-3.7,-10.3,-54.8*,-7.4%,-11.7%
Cc1ccc(CN2CC(C(=O)N(Cc3nnc(-c4ccccc4Cl)o3)C3CC3)CC2=O)cc1 (stereo unspecified),0.6%,?,0.1,2.6,-25.9%,-21.4%
C=CCc1cc(Cl)ccc1OCCOCCNC(C)(C)C,-1.3%,-9.4,1.5,-1.1,?,?
CCN(CC)S(=O)(=O)c1ccc(F)c(C(=O)NCCC(C)C)c1,1.3%,0.0,36.5*,12.9,?,?
CCN(CC)c1ccc(/C=N/NC(=O)c2cc3ccccc3[nH]2)cc1,4.1%,2.1,0.9,1.9,?,?
CCCCn1c(N)c(N(CCOC)C(=O)CCS(=O)(=O)c2ccc(Cl)cc2)c(=O)[nH]c1=O,-14.7%,6.0,-12.7,-20.1,3.0%,-9.0%
CC(Oc1ccccc1F)C(=O)Nc1ccc(-c2nc3ccccc3s2)cc1 (stereo unspecified),3.16µM*,nt,-5.7,nt,-25.8%,-21.5%
COCCOC(=O)c1[nH]c2c(c1C)C(=O)CC(c1ccco1)C2 (stereo unspecified),-1.2%,77.2,-1.4,-5.4,0.731µM*,1.03µM*
COc1ccc2c(c1)c1c(c(=O)n(-c3ccccc3C)c(=O)n1CC(=O)N1CCCC1)n2C,3.8%,nt,-16.2,nt,?,?
CCCCOc1ccc(CSCCN)cc1Cl,-2.1%,-83.3*,1.1,-1.1,18.4µM*,18.4µM*
Cc1cccc(NC(=O)c2cccc(NC(=O)c3ccccc3)c2)n1,nt,-4.4,-6.9,14.4,?,4.11µM*
Cc1ccc(SCC(=O)NCc2ccccc2)cc1,-1.2%,32.0,4.2,5.2,3.0%,-24.0%
O=C1CCCc2cc3c(cc21)CCCC3,nt,-12.3,15.7,1.7,-24.2%,-17.8%
CCOc1ccc(N(Cc2cc3cc(C)ccc3[nH]c2=O)C(=O)c2cccc(Cl)c2)cc1,-1.1%,nt,5.7,nt,?,9.2µM*
CCOc1ccc(CCNC(=O)CSC(=S)N2CCCC2)cc1OCC,0.3%,-11.0,1.2,20.9,?,20.6µM*
CCOc1cc(CNc2ccc(N3CCCCC3)cc2)cc(Br)c1OCC(=O)NC(C)(C)C,0.9%,-86.1*,-10.2,-20.6,16.4µM*,?
OCCC1CN(Cc2ccc(F)cc2Cl)CCN1CCc1ccccc1 (stereo unspecified),nt,?,-17.6,-99.1*,?,-16.2%
CCn1c(=O)cc(SCC(=O)Nc2cc(Cl)ccc2OC)c2ccccc21,-8.0%,nt,7.6,nt,16.4µM*,?
OC(C#Cc1ccccn1)c1cccs1 (stereo unspecified),0.2%,-95.1*,-17.1,-6.7,16.4µM*,18.4µM*
COc1cccc(CNC(=O)CSc2cc(=O)n(C)c3ccccc23)c1,nt,-19.0,1.9,-25.8,3.6%,29.3%
COc1cc2c(cc1Cl)C(=O)C(F)(c1ccccc1)C(=O)N2 (stereo unspecified),-0.5%,-14.9,0.6,8.4,?,?
Cc1cc(-n2nnc3ccccc32)nc2ccccc12,-5.2%,24.9,-14.2,-15.9,-18.6%,-7.8%
CCCCOc1ccc(N2C(=O)CC(NCc3ccncc3)C2=O)cc1 (stereo unspecified),nt,-3.5,-0.4,6.6,-8.5%,-13.0%
SMILES,ClpP mod,IL1B secr inh,DRD3 agonist,DRD3 antagonist,DT40 TDP1 no CPT,DT40 TDP1 CPT
COC(Cn1c2c(c3cc(C)ccc31)CCCC2NCc1ccccc1)OC (stereo unspecified),-26.3%,12.1,-19.2,-76.4*,14.6µM*,?
COc1cc(NCc2ccccc2)c2ncn(C(C)C)c2c1,-0.2%,-29.2,2.9,0.7,-27.9%,?
Cc1[nH]c2ccccc2c1C(=O)C(=O)NC1CC1,-0.4%,-3.4,-4.4,11.3,14.6%,1.9%
COc1ccc2c(c1)Cc1sc(NC(=O)c3cccc(F)c3)nc1-2,-6.1%,nt,2.2,nt,?,?
CC(C(=O)N1CCCCC1)N(C)CC(=O)Nc1ccc(Cl)cc1 (stereo unspecified),0.8%,10.9,-1.5,-11.0,16.4µM*,?
CC1CC(C)C[N+](=C2C=C(N3CCCC3)CC(C)(C)C2)C1 (stereo unspecified),-4.6%,?,0.8,3.1,0.0082µM*,0.206µM*
Cn1c(SCc2nc(-c3ccccc3)no2)nnc1-c1ccco1,0.6%,5.7,1.8,7.6,-6.2%,-2.8%
O=C(Nc1ccc2oc(-c3cc(Br)ccc3Cl)nc2c1)c1cc2ccccc2o1,4.0%,nt,-14.6,nt,10.3µM*,16.4µM*
Cc1ccc(NC(=O)c2cc(-c3ccco3)on2)cc1,?,-27.1,-21.5,-9.2,?,14.6µM*
COCC(=O)Nc1cc(C(=O)N2CCCOc3c(cccc3OC)C2)c2c(c1)nc(C1CCC1)n2C,nt,nt,nt,nt,-15.0%,15.2%
CC(=O)c1cnn(-c2c(Cl)cc(Cl)cc2Cl)c1C,0.9%,9.7,-4.6,-1.8,18.4µM*,16.4µM*
O=C(c1ccc2[nH]ccc2c1)N1CCOc2ccc(CN3CCN(c4ccccn4)CC3)cc2C1,nt,nt,nt,nt,?,-4.0%[9.04 µM]
COc1ccc(OC)c(NC(=O)c2ccc(CN3CCOCC3)cc2)c1,-3.6%,-21.5,-3.0,0.0,-24.0%,-2.5%
Cc1cn(CC(=O)N(C)Cc2ccco2)c(=O)[nH]c1=O,-4.4%,17.2,3.6,-12.9,-5.7%,-6.0%
CCOc1ccc(N2CC(C(=O)Nc3cccc(S(=O)(=O)N4CCCC4)c3)CC2=O)cc1 (stereo unspecified),nt,-17.7,-4.8,-8.5,-23.2%,-1.5%
Cc1ccc(-n2cccc2C(=O)NS(=O)(=O)c2ccc(C)cc2)cc1,1.9%,11.6,2.5,-8.5,28.8%,-2.0%
CCOC(=O)N1CCC(NC(=O)CCC(=O)N2CC(C)Oc3ccc(C)cc32)CC1 (stereo unspecified),-0.8%,1.7,-2.0,-24.6,?,?
COc1ccc2nc(-c3ccc(N)cc3)[nH]c2c1,116.3%,?,-0.2,-1.5,?,?
C/C(=C\C(=O)c1ncc(C(F)(F)F)cc1Cl)N(C)C,nt,3.5,10.6,-0.6,9.6%,1.0%
